# From PubChem BioAssay (Tox21)
# Records with an inconclusive call do not appear. The source made the active and inactive calls. Calls follow the shape of the full dose curve.
# Test: p53 small molecule agonists, cell-based qHTS assay with rat liver microsomes (AID 1963578)
# Settings: HCT-116 p53RE-bla, beta-lactamase ratio, 16 h; series mostly up to 66 µM; activation: at the top concentration
# Excerpt: U.S. Tox21 Program National Center for Advancing Translational Sciences [NCATS] Division of Preclinical Innovation [DPI] U.S. Environmental Protection Agency [EPA] National Institutes of Environmental Health Sciences [NIEHS] National Toxicology Program [NTP] U.S. Food and Drug Administration [FDA] Tox21 Assay Overview: p53, a tumor suppressor protein, is activated following cellular insult, including DNA damage and other cellular stresses. The activation of p53 regulates cell fate by inducing DNA repair, cell cycle arrest, apoptosis, or cellular senescence. The activation of p53, therefore, is a good indicator of DNA damage and other cellular stresses. […] The activation of the reporter gene under culture conditions can be detected by fluorescence intensity. This cell line was used to screen the Tox21 10K compound library in the condition of presence of rat liver microsomes and to identify agonists that activate the p53 signaling pathway after in vitro metabolic activation (Ooka et al., Archive of Toxicology 96:1975-1987, 2022).
# Tox21 Assay Protocol Summary: The p53RE-bla cells were dispensed at 4,000cells/3ul/well in 1536-well black-clear bottom plates. After the assay plates were incubated at 37 C, 5% CO2 incubator for 5 hours, 23 nL of compounds dissolved in DMSO, positive controls or DMSO only was transferred to the assay plate. Following compound addition, 3 uL of rat liver microsomes (Molecular Toxicology, Boone, NC) at final concentration of 0.5 mg/mL and 1uL of Beta-Nicotinamide adenine dinucleotide 2-phosphate (NADPH) at final concentration of 0.5 mg/mL were transferred to the assay plate. The plates were incubated at 37 C for 16 hours. 1 uL of LiveBLAzer detection mixture was added to each well and the plates were incubated at room temperature in the dark for 2 h.
# % is scaled to controls: 0 for no effect and ±100 for the full control effect.
row,Structure (SMILES),activation
1,CCC1=C(C)CN(C(=O)NCCc2ccc(S(=O)(=O)NC(=O)NC3CCC(C)CC3)cc2)C1=O (stereo not given),0.18% [at 30.3 µM] (inactive)
2,C[C@]12C=CC(=O)C=C1[C@@H](F)C[C@@H]1[C@@H]2[C@@H](O)C[C@@]2(C)[C@H]1CC[C@]2(O)C(=O)CO,-0.25% [at 30.3 µM] (inactive)
3,C1COC(NC(C2CC2)C2CC2)=N1,-2.26% [at 30.3 µM] (inactive)
4,CCCCCCCCCCCCCCBr,-3.85% (inactive)
5,COC(C)(C)CCCC(C)CC=O (stereo not given),-3.81% (inactive)
6,CCCCCCC(O)CO (stereo not given),0.518% (inactive)
7,CN(C[C@@H](CC[N+]12CCC(C3CCCCC3)(CC1)CC2)c1ccc(Cl)c(Cl)c1)C(=O)c1cc(C(F)(F)F)cc(C(F)(F)F)c1,-7.55% (inactive)
8,O=C(O)Cc1ccc2c(c1)C(=O)c1ccccc1CO2,-1.19% [at 30.3 µM] (inactive)
9,Nc1c2c(nc3ccccc13)CCCC2O (stereo not given),-1.08% [at 30.3 µM] (inactive)
10,[Cl][Sc]([Cl])[Cl],-2.99% (inactive)
11,O=C(O)C(=O)Cc1c[nH]c2ccccc12,-1.02% (inactive)
12,Cc1ccccc1C(=O)O,-0.392% (inactive)
13,CCc1cc(S(=O)(=O)O)c2cc(C(C)C)cccc1-2,0.183% [at 30.3 µM] (inactive)
14,C=C1C(CCl)(CCl)C2(Cl)C(Cl)C(Cl)C1(Cl)C2(Cl)Cl (stereo not given),0.216% (inactive)
15,O=C1[C@H]2CCCC[C@H]2C(=O)N1CCCCN1CCN(c2nsc3ccccc23)CC1,-2.19% [at 30.3 µM] (inactive)
16,CCCc1ncc(C(=O)O)s1,0.238% [at 30.3 µM] (inactive)
17,Oc1cn2c(n1)Nc1ccc(Cl)c(Cl)c1C2,-0.253% [at 13.6 µM] (inactive)
18,CCCCCCCCCC[N+](C)(C)[O-],-3.19% (inactive)
19,OC(CCCN1CCCCC1)(c1ccccc1)c1ccccc1,0.234% [at 30.3 µM] (inactive)
20,CC(C)Nc1nc(N)nc(Cl)n1,-0.335% (inactive)

row,Structure (SMILES),activation
1,CC(=O)OCC(=O)[C@@]1(O)CC[C@H]2[C@@H]3CCC4=CC(=O)C=C[C@]4(C)[C@@]3(F)[C@@H](O)C[C@@]21C,0.324% [at 30.3 µM] (inactive)
2,CC(C)(C)C(=O)NCCCC(=O)O,0.487% [at 30.3 µM] (inactive)
3,Oc1cccc2cc3cccc(O)c3c(O)c12,-1.58% (inactive)
4,CN1CCOC(c2ccccc2)c2ccccc2C1 (stereo not given),-0.92% [at 30.3 µM] (inactive)
5,CC(C)(C)NCC(O)COc1cccc2c1C[C@H](O)[C@H](O)C2 (stereo not given in full),-2.97% [at 30.3 µM] (inactive)
6,O=C(O)Cc1c(Cl)ccc(Cl)c1Cl,1.02% (inactive)
7,CN(CCOc1ccc(NS(C)(=O)=O)cc1)CCc1ccc(NS(C)(=O)=O)cc1,-0.309% [at 30.3 µM] (inactive)
8,CC(=O)OC[C@H]1O[C@@H](n2ncc(=O)[nH]c2=O)[C@H](OC(C)=O)[C@@H]1OC(C)=O,7.54% [at 30.3 µM] (inactive)
9,CCCCCCCCCCc1ccccc1,1.22% (inactive)
10,CCCCC1=NC2(CCCC2)C(=O)N1Cc1ccc(-c2ccccc2-c2nn[nH]n2)cc1,4.32% [at 30.3 µM] (inactive)
11,O=C=NCc1cccc(CN=C=O)c1,0.266% [at 13.6 µM] (inactive)
12,OC[C@H]1O[C@@H](O[C@@H]2[C@@H](CO)O[C@](O)(CO)[C@H]2O)[C@H](O)[C@@H](O)[C@H]1O,-2.36% [at 30.3 µM] (inactive)
13,C=C(C)c1cccc(C(C)(C)N=C=O)c1,2.21% (inactive)
14,O=C(CCCCC(=O)Nc1c(I)cc(I)c(C(=O)O)c1I)Nc1c(I)cc(I)c(C(=O)O)c1I,-0.0407% [at 30.3 µM] (inactive)
15,CN[C@@H]1[C@H](O)[C@H](NC)[C@H]2O[C@@]3(O)C(=O)C[C@@H](C)O[C@H]3O[C@@H]2[C@H]1O,1.56% [at 30.3 µM] (inactive)
16,CCCCCN(CCCOC)C(=O)C(CCC(=O)O)NC(=O)c1ccc(Cl)c(Cl)c1 (stereo not given),0.234% [at 30.3 µM] (inactive)
17,O=C(CCCCCCCCC#CI)Oc1ccccc1,0.106% [at 30.3 µM] (inactive)
18,CC(=O)OC1CCCCC1,0.22% (inactive)
19,C/C=C\C/C=C/CCCCCCCCOC(C)=O,-3.09% (inactive)
20,COc1cc2nc(Cl)nc(N)c2cc1OC,-2.5% [at 30.3 µM] (inactive)
